# Reference: PubChem BioAssay (EPA / NIEHS)
# Results filed as inconclusive are left out. Active and inactive are the calls of the source. Rule for the calls, unless noted: active = hit-call score of the fitted dose curve at least 0.9, where 1 is the maximum; inactive = score below 0.9.
# Legend:
# [1] = molecular target: Nuclear respiratory factor 1 (Homo sapiens) (UniProt Q16656); test: ATG_NRF1_CIS: Attagene CIS-FACTORIAL HepG2 Assay for human Nuclear Respiratory Factor 1 (NRF1) Orphan Gene (AID 2282987); details: HepG2 NRF1 cis-element reporter, Attagene multiplex; actives raise or lower the signal
# Chain of Nuclear respiratory factor 1 (Homo sapiens) (Q16656 whole entry, looked up, the tested form may be a part): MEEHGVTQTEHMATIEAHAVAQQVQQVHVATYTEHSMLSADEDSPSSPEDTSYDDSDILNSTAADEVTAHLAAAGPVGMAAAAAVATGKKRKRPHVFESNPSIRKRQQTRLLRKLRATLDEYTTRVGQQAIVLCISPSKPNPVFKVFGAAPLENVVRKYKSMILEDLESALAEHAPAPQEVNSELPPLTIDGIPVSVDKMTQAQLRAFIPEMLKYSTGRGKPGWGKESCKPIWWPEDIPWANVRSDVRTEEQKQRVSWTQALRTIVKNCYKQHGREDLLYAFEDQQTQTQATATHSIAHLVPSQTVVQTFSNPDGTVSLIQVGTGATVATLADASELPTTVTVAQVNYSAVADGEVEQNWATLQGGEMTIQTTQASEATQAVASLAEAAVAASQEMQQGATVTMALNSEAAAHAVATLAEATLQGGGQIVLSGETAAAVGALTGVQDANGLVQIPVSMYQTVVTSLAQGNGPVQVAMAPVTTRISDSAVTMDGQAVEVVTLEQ
# Procedure, shortened: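 Fluorescence intensity of labelled reporter cDNA fragments, resolved by capillary electrophoresis, served as readout for NRF1 cis-element activity. Transiently transfected HepG2 cells were dosed for 24 hours; activity in either direction was fitted against DMSO negative control.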
# [2] = molecular target: Myc proto-oncogene protein (Homo sapiens) (UniProt P01106); test: ATG_Myc_CIS: Attagene CIS-FACTORIAL HepG2 Assay for human Myelocytomatosis (Myc) Proto-Oncogene Transcription Factor (AID 2282990); details: HepG2, Attagene cis-reporter transcription factor activity; actives raise or lower the signal
# Chain of Myc proto-oncogene protein (Homo sapiens) (P01106 whole entry, looked up): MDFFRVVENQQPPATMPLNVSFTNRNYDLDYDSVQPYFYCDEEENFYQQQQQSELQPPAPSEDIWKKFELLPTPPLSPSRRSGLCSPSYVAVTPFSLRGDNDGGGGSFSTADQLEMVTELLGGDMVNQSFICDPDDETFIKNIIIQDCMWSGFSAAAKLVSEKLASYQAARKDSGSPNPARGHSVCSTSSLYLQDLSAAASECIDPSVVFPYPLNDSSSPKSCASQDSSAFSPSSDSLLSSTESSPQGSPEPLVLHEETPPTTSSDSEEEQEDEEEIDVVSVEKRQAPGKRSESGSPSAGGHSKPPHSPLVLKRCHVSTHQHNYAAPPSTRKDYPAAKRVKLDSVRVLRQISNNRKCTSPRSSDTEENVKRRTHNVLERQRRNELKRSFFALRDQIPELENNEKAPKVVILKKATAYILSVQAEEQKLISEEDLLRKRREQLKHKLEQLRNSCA
# Procedure, shortened: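 HepG2 cells transiently transfected with multiple cis-promoter-driven reporter transcription units, so endogenous TF activity is read. After 24 h compound exposure, reporter mRNA was quantified by RT-PCR, 6-FAM labelling, HpaI digestion and capillary electrophoresis; bidirectional fit versus DMSO.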
# [3] = ATG_NF_kB_CIS: Attagene CIS-FACTORIAL HepG2 Assay for human Nuclear Factor Kappa B (NF-kB) (AID 2282991); details: HepG2 Attagene cis-factorial NF-kB reporter mRNA; actives raise or lower the signal
# Procedure, shortened: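 Endogenous transcription factor activity in HepG2 was captured via cis-regulated reporter constructs; after 24 h dosing, reporter mRNA was reverse-transcribed, amplified, fluorescently labelled and sized by capillary electrophoresis, with activity fitted bidirectionally relative to DMSO.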
# [4] = ATG_NRF2_ARE_CIS: Attagene CIS-FACTORIAL HepG2 Assay for human Nuclear Factor Erythroid 2 Related Factor 2 (NFR2) response to Antioxidant Response Elements (ARE) (AID 2282992); details: HepG2 Attagene ARE/NRF2 reporter, transcription factor activity; actives raise or lower the signal;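 for AC50: reporter mRNA level measured by RT-PCR and capillary electrophoresis fluorescence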
# Procedure, shortened: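 Readout: reporter mRNA quantified by RT-PCR plus FAM-labelled primer extension, HpaI digestion and capillary electrophoresis, 24 h after dosing transfected HepG2 cells. Gain or loss of signal is fitted bidirectionally against DMSO baseline.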
# [5] = ATG_Oct_MLP_CIS: Attagene CIS-FACTORIAL HepG2 Assay for human Octamer-Binding Transcription Factor (Oct) (AID 2282993); details: HepG2 Attagene cis-factorial Oct reporter, mRNA; actives raise or lower the signal
# Procedure, shortened: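 Transfected HepG2 cells, 24 h treatment. Reporter mRNA quantified by RT-PCR–capillary electrophoresis; bidirectional fitting against DMSO.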
# [6] = molecular target: Cellular tumor antigen p53 (Homo sapiens) (UniProt P04637); test: ATG_p53_CIS: Attagene CIS-FACTORIAL HepG2 Assay for human p53 Transcription Factor (AID 2282994); details: HepG2 p53 cis-element reporter, Attagene mRNA; actives raise or lower the signal
# Chain of Cellular tumor antigen p53 (Homo sapiens) (P04637 whole entry, looked up): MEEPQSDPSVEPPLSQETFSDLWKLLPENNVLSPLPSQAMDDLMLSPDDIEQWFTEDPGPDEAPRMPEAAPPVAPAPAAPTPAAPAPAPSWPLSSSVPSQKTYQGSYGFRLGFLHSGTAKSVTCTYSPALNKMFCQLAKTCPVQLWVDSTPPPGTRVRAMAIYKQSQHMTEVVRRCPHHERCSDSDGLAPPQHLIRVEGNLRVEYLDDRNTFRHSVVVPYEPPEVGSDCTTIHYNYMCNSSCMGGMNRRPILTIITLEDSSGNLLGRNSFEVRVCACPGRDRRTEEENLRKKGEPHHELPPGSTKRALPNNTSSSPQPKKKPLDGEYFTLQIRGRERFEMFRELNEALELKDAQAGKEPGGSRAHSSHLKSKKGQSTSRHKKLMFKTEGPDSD
# Procedure, shortened: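 Read-out: reporter mRNA by RT-PCR plus capillary electrophoresis with fluorescence detection. Human HepG2 liver cells carried transfected multi-reporter cis-element constructs, dosed 24 h. Gain or loss of signal fitted bidirectionally against DMSO control.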
# [7] = molecular target: human Peroxisome Proliferator-activated Receptor alpha (PPARa), PPARA (gene 5465) (UniProt Q07869); test: ATG_PPARa_TRANS: Attagene TRANS-FACTORIAL HepG2 Assay for human Peroxisome Proliferator-activated Receptor alpha (PPARa) (AID 2283001; active = hit-call score of the fitted dose curve at least 0.9, where 1 is the maximum;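 for AC50: potency for gain of reporter signal over DMSO so agonist or activator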)
# Chain of human Peroxisome Proliferator-activated Receptor alpha (PPARa), PPARA (gene 5465) (Q07869 whole entry, looked up): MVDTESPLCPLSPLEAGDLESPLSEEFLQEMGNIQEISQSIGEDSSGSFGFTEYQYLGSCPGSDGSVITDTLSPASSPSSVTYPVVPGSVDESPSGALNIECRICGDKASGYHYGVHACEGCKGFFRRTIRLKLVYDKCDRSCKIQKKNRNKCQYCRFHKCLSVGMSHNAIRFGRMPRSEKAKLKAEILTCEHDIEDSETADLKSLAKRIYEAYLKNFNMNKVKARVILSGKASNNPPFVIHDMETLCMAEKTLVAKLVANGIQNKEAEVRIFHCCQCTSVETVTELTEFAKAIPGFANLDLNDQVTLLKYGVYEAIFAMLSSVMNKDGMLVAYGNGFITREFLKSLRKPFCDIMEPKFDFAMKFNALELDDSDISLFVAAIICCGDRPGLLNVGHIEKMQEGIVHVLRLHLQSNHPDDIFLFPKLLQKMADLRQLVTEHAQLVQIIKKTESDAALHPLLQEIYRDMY
# Procedure, shortened: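 Cells (HepG2) are transfected with multiple reporter transcription units, exposed to chemical for 24 h, then total RNA is reverse-transcribed and amplified. Labelled products are quantified by capillary electrophoresis; induction is referenced to DMSO.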
# [8] = molecular target: human Peroxisome Proliferator-activated Receptor delta (PPARd), PPARD (gene 5467) (UniProt Q03181); test: ATG_PPARd_TRANS: Attagene TRANS-FACTORIAL HepG2 Assay for human Peroxisome Proliferator-activated Receptor delta (PPARd) (AID 2283002; active = hit-call score of the fitted dose curve at least 0.9, where 1 is the maximum)
# Chain of human Peroxisome Proliferator-activated Receptor delta (PPARd), PPARD (gene 5467) (Q03181 whole entry, looked up, the tested form may be a part): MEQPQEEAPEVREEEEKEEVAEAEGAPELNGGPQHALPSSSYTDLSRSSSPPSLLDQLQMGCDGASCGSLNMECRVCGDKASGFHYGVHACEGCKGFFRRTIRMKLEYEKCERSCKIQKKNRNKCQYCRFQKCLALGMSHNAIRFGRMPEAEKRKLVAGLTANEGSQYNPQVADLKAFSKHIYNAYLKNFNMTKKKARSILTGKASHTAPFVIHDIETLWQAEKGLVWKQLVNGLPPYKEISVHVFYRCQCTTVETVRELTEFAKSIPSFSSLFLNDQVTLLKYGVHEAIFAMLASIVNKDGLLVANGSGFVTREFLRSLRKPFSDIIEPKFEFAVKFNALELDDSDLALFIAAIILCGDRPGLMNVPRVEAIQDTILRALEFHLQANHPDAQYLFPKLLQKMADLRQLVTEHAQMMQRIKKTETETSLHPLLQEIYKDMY
# Procedure, shortened: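 HepG2 cells transiently transfected with multiplexed GAL4-UAS reporter units and exogenous chimeric NR-Gal4 proteins; 24 h compound exposure. Reporter mRNA measured by RT-PCR, 6-FAM labelling, HpaI digestion and capillary electrophoresis; gain of signal versus DMSO.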
# [9] = molecular target: Nuclear receptor subfamily 1 group I member 2 (Homo sapiens) (UniProt O75469); test: ATG_PXR_TRANS: Attagene TRANS-FACTORIAL HepG2 Assay for human Pregnane X Receptor (PXR) (AID 2283008; active = hit-call score of the fitted dose curve at least 0.9, where 1 is the maximum)
# Chain of Nuclear receptor subfamily 1 group I member 2 (Homo sapiens) (O75469 whole entry, looked up, the tested form may be a part): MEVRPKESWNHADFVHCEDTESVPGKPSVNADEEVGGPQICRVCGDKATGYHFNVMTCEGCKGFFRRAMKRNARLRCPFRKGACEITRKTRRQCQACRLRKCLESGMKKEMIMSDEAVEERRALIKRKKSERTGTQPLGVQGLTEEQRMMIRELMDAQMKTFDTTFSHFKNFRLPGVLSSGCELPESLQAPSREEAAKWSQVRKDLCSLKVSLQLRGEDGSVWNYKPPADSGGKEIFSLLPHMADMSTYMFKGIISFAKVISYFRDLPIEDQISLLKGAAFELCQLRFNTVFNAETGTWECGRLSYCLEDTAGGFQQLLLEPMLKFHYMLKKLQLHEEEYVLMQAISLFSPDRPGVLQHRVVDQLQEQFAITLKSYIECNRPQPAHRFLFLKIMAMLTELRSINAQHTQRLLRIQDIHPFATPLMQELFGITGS
# Procedure, shortened: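 Trans-factorial format: exogenous NR-Gal4 fusion activity, not endogenous factor, in transfected human HepG2 liver cells. After 24 h dosing, RNA isolated, reverse-transcribed, amplified and resolved by capillary electrophoresis; induction scored versus DMSO.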
# [10] = molecular target: Retinoic acid receptor alpha (Homo sapiens) (UniProt P10276); test: ATG_RARa_TRANS: Attagene TRANS-FACTORIAL HepG2 Assay for human Retinoic Acid Receptor alpha (RARa) (AID 2283005; active = hit-call score of the fitted dose curve at least 0.9, where 1 is the maximum)
# Chain of Retinoic acid receptor alpha (Homo sapiens) (P10276 whole entry, looked up, the tested form may be a part): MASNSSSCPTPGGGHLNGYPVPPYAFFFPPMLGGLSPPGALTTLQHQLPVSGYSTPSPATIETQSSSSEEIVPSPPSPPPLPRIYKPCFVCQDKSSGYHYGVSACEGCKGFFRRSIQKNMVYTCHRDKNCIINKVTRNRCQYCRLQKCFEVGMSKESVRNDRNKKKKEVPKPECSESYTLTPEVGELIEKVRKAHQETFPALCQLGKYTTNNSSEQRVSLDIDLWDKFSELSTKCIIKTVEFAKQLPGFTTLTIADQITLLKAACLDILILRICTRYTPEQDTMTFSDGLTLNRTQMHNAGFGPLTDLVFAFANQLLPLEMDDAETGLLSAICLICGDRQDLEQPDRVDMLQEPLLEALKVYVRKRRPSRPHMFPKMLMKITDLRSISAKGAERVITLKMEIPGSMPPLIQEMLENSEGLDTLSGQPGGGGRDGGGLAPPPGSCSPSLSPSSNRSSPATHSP
# Procedure, shortened: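 HepG2 cells transiently transfected with multiple reporter units expressing chimeric RARα-GAL4 fusion, with GAL4-UAS-driven reporters. After 24 h compound exposure, reporter mRNA induction quantified by RT-PCR and capillary electrophoresis with fluorescent labeling; gain-of-signal fitted relative to DMSO control.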
# [11] = molecular target: Peroxisome proliferator-activated receptor gamma (Homo sapiens) (UniProt P37231); test: ATG_PPARg_TRANS: Attagene TRANS-FACTORIAL HepG2 Assay for human Peroxisome Proliferator-activated Receptor-gamma (PPARg) (AID 2283007; active = hit-call score of the fitted dose curve at least 0.9, where 1 is the maximum)
# Chain of Peroxisome proliferator-activated receptor gamma (Homo sapiens) (P37231 whole entry, looked up, the tested form may be a part): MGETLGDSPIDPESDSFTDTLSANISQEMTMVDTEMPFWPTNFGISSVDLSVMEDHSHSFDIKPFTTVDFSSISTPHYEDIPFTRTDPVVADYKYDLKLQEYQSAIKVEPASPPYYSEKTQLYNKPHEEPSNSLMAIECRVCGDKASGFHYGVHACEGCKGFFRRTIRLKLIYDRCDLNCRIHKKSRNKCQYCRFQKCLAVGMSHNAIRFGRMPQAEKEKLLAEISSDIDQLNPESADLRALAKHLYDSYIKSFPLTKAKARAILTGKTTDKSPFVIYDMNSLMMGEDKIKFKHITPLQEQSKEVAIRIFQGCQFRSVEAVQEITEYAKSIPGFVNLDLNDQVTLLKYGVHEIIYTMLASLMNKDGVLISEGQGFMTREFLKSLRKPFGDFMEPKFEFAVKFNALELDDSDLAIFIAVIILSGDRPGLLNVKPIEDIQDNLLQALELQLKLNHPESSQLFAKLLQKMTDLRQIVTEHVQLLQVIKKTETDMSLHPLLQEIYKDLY
# Procedure, shortened: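 A TRANS-format multiplexed reporter assay measures activity of an exogenous chimeric NR-Gal4 protein in HepG2 cells. After 24 h of chemical exposure, reporter transcripts are amplified, fluorescently labelled and sized by capillary electrophoresis, with gain of signal scored against DMSO.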
# [12] = BSK_3C_TissueFactor: BioMAP Diversity Plus: 3C Assay for Tissue Factor Biomarker Activity (AID 2282997); details: BioMAP 3C HUVEC, tissue factor biomarker readout; actives raise or lower the signal
# Procedure, shortened: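 Tissue Factor measured by ELISA, 24 h after treatment of primary HUVEC in the BioMAP 3C setting.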
# [13] = BSK_3C_uPAR: BioMAP Diversity Plus: 3C Assay for Urokinase-type plasminogen activator receptor (uPAR) Biomarker Activity (AID 2282998); details: BioMAP 3C HUVEC, uPAR biomarker ELISA; actives raise or lower the signal
# Procedure, shortened: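 Readout: ELISA for surface uPAR. System: human umbilical vein endothelial primary cells, 24 h after chemical exposure. Analysis: bidirectional fit, DMSO baseline.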
# [14] = BSK_3C_VCAM1: BioMAP Diversity Plus: 3C Assay for Vascular cell adhesion molecule 1 (VCAM1) Biomarker Activity (AID 2282999); details: BioMAP 3C HUVEC, VCAM1 ELISA, cytokine-stimulated; actives raise or lower the signal
# Procedure, shortened: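 Vascular primary endothelium (human umbilical vein) was exposed to chemicals and assayed 24 h later. VCAM-1 levels came from ELISA, with DMSO serving as baseline for bidirectional fitting.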
# [15] = BSK_4H_Eotaxin3: BioMAP Diversity Plus: 4H Assay for Eotaxin 3 Biomarker Activity (AID 2283000); details: primary human endothelial cells (HUVEC); actives raise or lower the signal;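 note: CCL26 protein level quantified by ELISA in parallel with SRB cytotoxicity check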
# Procedure, shortened: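 Eotaxin-3 (CCL26) levels were measured by ELISA in HUVEC primary cultures 24 h post-dosing. Gain or loss of signal was fitted in both directions, with DMSO serving as baseline and negative control.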
# [16] = read-out: Intercellular Adhesion Molecule 1 (ICAM1), ICAM1 (gene 3383); test: BSK_3C_ICAM1: BioMAP Diversity Plus: 3C Assay for Intercellular Adhesion Molecule 1 (ICAM1) Biomarker Activity (AID 2283003); details: primary human endothelial cells (HUVEC); actives raise or lower the signal
# Procedure, shortened: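 Chemicals are dosed onto primary human umbilical vein endothelium (3C system). After 24 h, ICAM-1 is measured by ELISA, and responses are fitted bidirectionally relative to DMSO.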
# [17] = BSK_3C_Proliferation: Cell Proliferation Assessment in the BioMAP Diversity Plus: 3C Assay (AID 2283006); details: primary human endothelial cells (HUVEC)
# Procedure, shortened: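 Cells (human umbilical vein endothelial, sub-confluent) receive test chemical; after 48 h they are fixed in 10% trichloroacetic acid, stained with 0.1% SRB and read at 560 nm. Activity is referenced to DMSO, fitting increases and decreases.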
# [18] = ATG_NFI_CIS: Attagene CIS-FACTORIAL HepG2 Assay for human Nuclear Factor I (NFI) (AID 2282989); details: HepG2 cis-regulatory reporter, NFI response element transcription; actives raise or lower the signal
# Procedure, shortened: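 Reporter transcription driven by endogenous transcription factors in HepG2 cells; 24 h treatment. Quantitation by labelled RT-PCR fragments on capillary electrophoresis, gain- or loss-of-signal relative to DMSO.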
smiles,measurement,setting,value
CCCCCCCC/C=C\CCCCCCCC(=O)OCC(O)CO (stereo unspecified),outcome,[1],inactive
same,outcome,[2],inactive
same,outcome,[3],inactive
same,AC50,[4],68.4 µM (active)
same,outcome,[5],inactive
same,outcome,[6],inactive
same,AC50,[7],27.7 µM (active)
same,outcome,[8],inactive
same,outcome,[9],inactive
N#CCCOCCC#N,outcome,[1],inactive
same,outcome,[2],inactive
same,outcome,[3],inactive
same,outcome,[4],inactive
same,outcome,[5],inactive
same,outcome,[6],inactive
same,outcome,[10],inactive
same,outcome,[11],inactive
same,outcome,[9],inactive
COC(F)(C(F)F)C(F)(F)F (stereo unspecified),outcome,[1],inactive
same,outcome,[2],inactive
same,outcome,[3],inactive
same,outcome,[4],inactive
same,outcome,[5],inactive
same,outcome,[6],inactive
same,outcome,[12],inactive
same,outcome,[13],inactive
same,outcome,[14],inactive
same,outcome,[15],inactive
same,outcome,[8],inactive
same,outcome,[16],inactive
same,outcome,[10],inactive
same,outcome,[17],inactive
same,outcome,[11],inactive
same,outcome,[9],inactive
O=C(O)C(F)(F)C(F)(F)C(F)(F)C(F)(F)C(F)(F)C(F)(F)C(F)F,outcome,[1],inactive
same,outcome,[2],inactive
same,outcome,[3],inactive
same,AC50,[4],100 µM (active)
same,outcome,[5],inactive
same,outcome,[6],inactive
same,outcome,[12],inactive
same,outcome,[13],inactive
same,outcome,[15],inactive
same,AC50,[7],6.55 µM (active)
same,outcome,[8],inactive
same,outcome,[16],inactive
same,outcome,[17],inactive
same,AC50,[11],41.8 µM (active)
same,outcome,[9],inactive
OCC(F)(F)C(F)(F)C(F)(F)CO,outcome,[1],inactive
same,outcome,[2],inactive
same,outcome,[3],inactive
same,outcome,[4],inactive
same,outcome,[5],inactive
same,outcome,[6],inactive
same,outcome,[12],inactive
same,outcome,[13],inactive
same,outcome,[14],inactive
same,outcome,[15],inactive
same,outcome,[7],inactive
same,outcome,[8],inactive
same,outcome,[16],inactive
same,outcome,[17],inactive
O=C1c2ccccc2C(=O)c2c(Cl)cccc21,outcome,[1],inactive
same,outcome,[2],inactive
same,AC50,[3],4.35 µM (active)
same,outcome,[4],inactive
same,outcome,[5],inactive
same,outcome,[6],inactive
same,outcome,[7],inactive
same,outcome,[8],inactive
same,outcome,[10],inactive
same,outcome,[11],inactive
same,AC50,[9],2.73 µM (active)
Oc1ccc(C2(c3ccc(O)c(C4CCCCC4)c3)CCCCC2)cc1C1CCCCC1,outcome,[1],inactive
same,outcome,[2],inactive
same,outcome,[3],inactive
same,AC50,[4],6.2 µM (active)
same,outcome,[5],inactive
same,outcome,[6],inactive
same,outcome,[7],inactive
same,outcome,[10],inactive
same,AC50,[11],2.92 µM (active)
same,AC50,[9],0.977 µM (active)
Brc1nc2ccccc2s1,outcome,[1],inactive
same,outcome,[18],inactive
same,outcome,[2],inactive
same,AC50,[4],23.6 µM (active)
same,outcome,[5],inactive
same,outcome,[6],inactive
same,outcome,[12],inactive
same,outcome,[13],inactive
same,outcome,[15],inactive
same,outcome,[7],inactive
same,outcome,[8],inactive
same,outcome,[16],inactive
same,outcome,[17],inactive
CCCCCCCCCCCCCC[P+](CCCC)(CCCC)CCCC,outcome,[1],inactive
same,outcome,[2],inactive
same,outcome,[3],inactive
same,AC50,[4],0.719 µM (active)
same,AC50,[5],0.903 µM (active)
same,outcome,[7],inactive
same,outcome,[8],inactive
same,outcome,[11],inactive
same,outcome,[9],inactive
